# Screening results from PubChem BioAssay.
# ELG1 genotoxic: inducers of genotoxicity in HEK293T ELG1-luciferase cells | HEK293T ELG1-luciferase reporter, luminescence, 16 h | Potency, µM (series often up to 46 µM), inactives show at the highest dose activity change, positive = activation, usual class: activators | 330,000 compounds, 1.3% hits; also: % of control where 0% means no effect; nearly all actives have a fitted effect of over 60% in size
#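 Genotoxicity was scored as increased ELG1-luciferase reporter signal, measured by ONE-Glo luminescence (30 min, room temperature). Compound or vehicle exposure of the HEK293T reporter cells lasted 16 hr at 37°C.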
# ELG1 DNA repair: blocks ELG1-dependent DNA repair in HEK293T cells | HEK293T ELG1-luciferase reporter, luminescence, 16 h; DNA damage induced by 5-fluorouridine | Potency, µM (top dose mostly 46.1 µM), for the others: top-dose activity change, negative = inhibition, most hits filed as inhibitors | 330,000 compounds, 2.3% hits | AID 504467; also: % is scaled to controls: 0 for no effect and ±100 for the full control effect; nearly all actives have a fitted effect of over 55% in size
#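 5-Fluorouridine DNA damage + compound/DMSO, 2,000 cells/well, 16 h, 37 °C/5% CO2. ONE-Glo, 30 min RT, luminescence. Readout = decrease in reporter signal.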
# SMN2 splice up: SMN2 splice variant enhancement; HEK293 SMN2-luciferase splicing reporter, luminescence, 30-36 h; Potency, µM (titrated, usually from 46.1 µM), for inactives: at the highest dose activity change, positive = activation, hits mostly activators; 210,000 compounds, 2.8% hits; AID 1458; also: % of control where 0% means no effect; nearly all actives have a fitted effect of over 55% in size
#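 qHTS luciferase splicing reporter: luminescence rises when SMN2 exon 7 is included in transfected HEK293 cells. Compound exposure lasted 30-36 h at 37C, with 4.5 mM final sodium butyrate as control, followed by a ONE-Glo read.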
# FLuc counter: firefly luciferase modulation, counter-screen for miR-21 project; P08659; purified FLuc, Km substrates, luminescence inhibition; Potency, µM (series often up to 57.5 µM), for the others: at the highest dose activity change, negative = inhibition, hits mostly inhibitors; 360,000 compounds, 6.9% hits;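 also: plate controls were vehicle for no effect and reference inhibitor for full effect; nearly all actives have a fitted effect of over 55% in size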
# Target sequence (P08659 whole entry, looked up): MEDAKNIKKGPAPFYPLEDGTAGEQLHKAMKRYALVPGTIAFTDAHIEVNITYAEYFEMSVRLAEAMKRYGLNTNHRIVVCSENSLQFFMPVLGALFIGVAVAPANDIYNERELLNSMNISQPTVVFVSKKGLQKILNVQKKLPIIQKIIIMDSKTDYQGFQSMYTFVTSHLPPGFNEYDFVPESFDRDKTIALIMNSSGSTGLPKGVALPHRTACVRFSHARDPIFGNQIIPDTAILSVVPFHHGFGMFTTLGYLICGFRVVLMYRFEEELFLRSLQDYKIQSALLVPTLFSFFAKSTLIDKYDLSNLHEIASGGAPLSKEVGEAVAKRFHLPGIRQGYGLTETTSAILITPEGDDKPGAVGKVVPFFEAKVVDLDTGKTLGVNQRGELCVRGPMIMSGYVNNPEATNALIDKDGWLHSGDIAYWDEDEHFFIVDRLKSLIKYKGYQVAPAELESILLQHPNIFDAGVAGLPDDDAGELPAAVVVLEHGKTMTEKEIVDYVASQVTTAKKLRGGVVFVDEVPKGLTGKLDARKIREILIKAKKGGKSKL
#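 Biochemical qHTS of compounds, final roughly 60 µM downward over six points, against 10 nM purified firefly luciferase using Km concentrations of substrates (10 uM D-luciferin, 10 uM ATP) in Tris acetate pH 7.5 buffer; luminescence output.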
# NPC1 promoter act: activates the NPC1 promoter; Huh7 NPC1 promoter luciferase reporter, 24 h; Potency, µM (highest dose often 9.22 µM), for inactives: top-dose activation, most hits filed as activators; 320,000 compounds, 2.4% hits; also: % of control where 0% means no effect; nearly all actives have a fitted effect of over 60% in size
#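 Luminescence from an NPC1 promoter-driven luciferase reporter in stably transfected Huh7 cells was measured after 24 h compound treatment at 37 °C, followed by 10 min ambient incubation with luciferase detection reagent.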
# Rab9 promoter act: activates the Rab9 promoter; AID 485297; Huh7 Rab9 promoter-luciferase reporter, luminescence, 24 h; Potency, µM (doses to about 9.22 µM), for the others: at the highest dose activation, negative = inhibition, usual class: activators; 320,000 compounds, 2.8% hits; also: % of control where 0% means no effect; nearly all actives have a fitted effect of over 60% in size
#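 Huh7 cells stably carrying a Rab9 promoter-luciferase reporter, 1500 cells per well in OP-MEM I with 10% FBS, treated with compound 24 hours at 37C. Luciferase activity read by luminescence after 10 minutes with Amplite reagent.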
# * hit, by the source's call; ? = inconclusive; . = no result given; [ ] = remark or other dose. In the library only some 9.3% were active in any assay of this set; here they are far more common. Calls follow the shape of the dose curve; as a rule, active = well fitted curve in the direction sought with a large enough effect; inconclusive = small, poorly fitted or top-dose-only effect, or another doubt; inactive = no such curve, though single readings can be large; an effect the other way counts as inactive or inconclusive. Potency is read from the fitted curve at half-maximal effect.
SMILES,ELG1 genotoxic,ELG1 DNA repair,SMN2 splice up,FLuc counter,NPC1 promoter act,Rab9 promoter act
Cc1[nH]ncc1-c1nc2ccccc2[nH]1,-4.8%,27.6%,.,-17.6%,0.6%,6.3%
CN(C)c1cccc2c1c(NS(=O)(=O)c1cn(C)cn1)nn2C,-4.6%,-8.9%,.,2.8%,2.3%,11.7%
O=C(COC(=O)c1ccccc1-c1nc2ccccc2s1)Nc1ccccc1C(F)(F)F,-2.5%,23.1µM*,.,-17.8%,2.0%,-4.5%
CCOC(=O)c1ccc(NC(=O)CCCn2c(=O)c3cccn3c3cccnc32)cc1,.,.,.,-7.0%,.,.
Cc1cc(C(=O)OCC(=O)N2CCOCC2)c(C)n1-c1ccccc1,8.2%,0.0%,.,.,.,.
CCc1ccccc1NC(=O)COC(=O)c1cn(CC)c2nc(C)ccc2c1=O,.,.,3.0%,-8.7%,.,.
COc1cc(C)ccc1N(CCCN1C(=O)c2cccc3cccc(c23)C1=O)C(=O)c1cccs1,-3.6%,20.6µM*,4.3%,3.6%,-3.9%,-4.0%
COc1ccc(-c2csc3ncnc(N4CCN(c5ccccc5O)CC4)c23)cc1,-5.9%,?,.,1.4%,-4.3%,-13.9%
Cc1c(C)c(C)c(C(=O)c2ccc(NC(=O)c3ccccc3C(=O)O)cc2)c(C)c1C,1.1%,-2.8%,.,-1.4%,-4.8%,-2.7%
O=C(NNC(=O)c1ccccc1F)c1ccc(S(=O)(=O)N2CCCC2)cc1,1.0%,1.1%,.,.,.,.
O=c1oc(Nc2ccccc2F)nc2ccccc12,?,?,.,9.53µM*,?,?
COc1cc(/C=C2/SC(=S)N(CCC(=O)Nc3ccc(C(=O)O)cc3)C2=O)cc(OC)c1OC,-4.3%,2.8%,.,0.1%,-1.8%,-2.1%
Clc1ccc(N/N=C/c2cccnc2)cc1,17.0%,?,?,16.9µM*,28.1%,26.3%
O=c1c2ccccc2oc2cc(NCCCn3ccnc3)ccc12,?,?,.,2.39µM*,1.12µM*,0.708µM*
COc1ccccc1CNC(=O)C1COc2ccccc2O1 (stereo unspecified),18.4µM*,?,?,?,15.0%,-6.3%
COc1ccc(N(Cc2ccccc2)S(=O)(=O)c2cccc(C(=O)Nc3ccccn3)c2)cc1,-4.2%,-7.2%,.,-1.4%,-2.6%,1.3%
CC[C@]12c3[nH]c4ccc(Cl)cc4c3CCN1C(=O)[C@@H](CC(=O)NCCC1=CCCCC1)C[C@@H]2C(=O)N1CCN(C(=O)c2ccco2)CC1,-10.2%,16.4µM*,.,.,.,.
CC(c1ccccc1)N1C(=O)NC(NC(=O)c2cccnc2)(C(F)(F)F)C1=O (stereo unspecified),0.2%,8.9%,3.0%,6.6%,-5.4%,-6.4%
COc1ccc(Br)cc1/C=C/C(=O)Nc1ccc(C)cc1,-7.9%,20.6µM*,-16.0%,-21.6%,23.6%,14.7%
Cc1nccc(-c2cccc(NC(=O)Nc3ccc(Cl)cc3)c2)n1,-13.8%,-10.2%,.,4.78µM*,-5.4%,-3.4%
C[C@H](NC(=O)c1ccco1)C(=O)Nc1ccc2c(c1)OCO2,0.2%,-2.6%,-0.8%,-15.1%,3.2%,0.6%
N/C(=N\OC(=O)C1CCCCC1)c1ccc(Br)cc1,?,?,.,9.53µM*,19.0%,?
COc1cc2c(cc1NC(=O)CSCC(=O)O)oc1ccccc12,-1.1%,10.1%,8.6%,21.3µM*,11.9%,-0.8%
Cc1cc(C)c(S(=O)(=O)n2c([N+](=O)[O-])cnc2C)cc1C,-2.9%,?,14.6%,-0.2%,-3.6%,-0.8%
COc1ccc2c3c(c(=O)oc2c1)C1O[C@](c2ccsc2)(Cc2ccccc21)O3,.,.,.,-6.6%[11.5 µM],-1.0%[1.84 µM],0.3%[1.84 µM]
SMILES,ELG1 genotoxic,ELG1 DNA repair,SMN2 splice up,FLuc counter,NPC1 promoter act,Rab9 promoter act
Cc1occc1C(=O)N/N=C/C(Br)=C/c1ccccc1,?,?,8.91µM*,2.69µM*,1.78µM*,0.891µM*
Cn1c(-c2nonc2NC(=O)c2ccc(C(C)(C)C)cc2)nc2ccccc21,-2.1%,-2.0%,-2.4%,-6.4%,0.0%,-3.8%
CCOc1ccccc1NC(=O)CSc1nnc(-c2cnccn2)n1C,0.1%,-4.8%,1.5%,2.8%,-2.4%,-1.4%
CCOC(=O)C1C(C(=O)OC)=C(c2ccc(OC)cc2)c2ccccc2N1S(=O)(=O)C(F)(F)F (stereo unspecified),-3.8%,11.6µM*,.,.,.,.
Cc1cccc(C(=O)NCCc2n[nH]c(=S)n2C)c1,-1.5%,14.5%,-18.7%,0.3%,0.3%,1.4%
NS(=O)(=O)c1cc(C(=O)NNC(=O)c2ccc3c(c2)OCO3)ccc1Cl,10.6%,0.0%,.,.,.,.
CCOC(=O)c1ccc(N/C=C/C(=O)c2ccco2)cc1,0.731µM*,?,14.1µM*,1.35µM*,1.58µM*,1.26µM*
COc1cc(/C=C(\C#N)c2nc3ccccc3s2)cc([N+](=O)[O-])c1O,-6.4%,?,5.9%,8.49µM*,-3.9%,-6.0%
Cc1cc(C(=O)Nc2ccccc2C(=O)O)ccc1NC(=O)COc1cccc([N+](=O)[O-])c1,2.7%,13.4%,.,23.9µM*,-1.4%,-2.7%
Cn1nnnc1Sc1ncnc2scc(-c3cc4ccccc4o3)c12,-9.1%,20.6µM*,.,-2.7%,-7.8%,-14.7%
CC(=O)Nc1ccc(S(=O)(=O)n2cnc(C)c2)cc1,9.3%,13.0%,-1.3%,1.6%,0.4%,3.4%
CCN(CC)S(=O)(=O)c1ccc(C)c(NC(=O)CSc2nnnn2C)c1,0.1%,-1.8%,.,.,.,.
Cc1nc2cc(NC(=O)N3CCCCC3)ccc2n1C,?,?,12.6µM*,?,20.3%,29.6%
COc1ccc(CNC(=O)Cc2csc(NC(=O)Nc3ccccc3OC)n2)cc1,-23.0%,?,.,?,-1.0%,-4.2%
COc1ccc(/C=C/C(=O)NC2=NCCS2)cc1OC,?,?,?,-10.9%,2.82µM*,3.98µM*
CC(O)CNc1ncnc2cc(-c3ccc(F)cc3)sc12 (stereo unspecified),?,?,.,10.7µM*,?,?
CN(/N=C/c1cccnc1)c1cnc2ccccc2n1,?,?,11.2µM*,5.36µM*,?,2.82µM*
Cc1ccc(NC(=O)N/C=C/c2ccco2)cc1,?,?,14.1µM*,?,2.82µM*,2.82µM*
CC(=O)Nc1cccc(NC(=O)Nc2ccc(C)c(Cl)c2)c1,6.4%,?,?,2.13µM*,10.2%,29.6%
COc1ccc(C(=O)N2CCN(c3ccc([N+](=O)[O-])c(NCCc4ccc(OC)c(OC)c4)c3)CC2)cc1,-0.2%,?,-64.0%,5.9%,-30.6%,-29.3%
